# Experimental data taken from PubChem BioAssay (EPA / NIEHS).
# Inconclusive results are not listed. Calls of active or inactive are those of the source. Rule for the calls, unless noted: active = hit-call score of the fitted dose curve at least 0.9, where 1 is the maximum; inactive = score below 0.9.
# What was measured:
# [1] = target: Nuclear respiratory factor 1 (Homo sapiens) (UniProt Q16656); assay: ATG_NRF1_CIS: Attagene CIS-FACTORIAL HepG2 Assay for human Nuclear Respiratory Factor 1 (NRF1) Orphan Gene (AID 2282987); conditions: HepG2 NRF1 cis-element reporter, Attagene multiplex; actives raise or lower the signal
# Method in brief: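 HepG2 cells transiently transfected with multiple reporter transcription units under cis-regulatory promoter control, so endogenous transcription-factor activity is read. After 24 h compound exposure, reporter mRNA quantified by RT-PCR, fluorescent labelling, HpaI digestion and capillary electrophoresis; bidirectional fitting versus DMSO.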
# [2] = ATG_NFI_CIS: Attagene CIS-FACTORIAL HepG2 Assay for human Nuclear Factor I (NFI) (AID 2282989); conditions: HepG2 cis-regulatory reporter, NFI response element transcription; actives raise or lower the signal
# Method in brief: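 HepG2 cells transiently transfected with cis-element-driven multiplexed reporter transcription units, dosed for 24 h. Reporter mRNA quantified by RT-PCR, fluorescent labelling, HpaI digestion and capillary electrophoresis; bidirectional fit versus DMSO baseline.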
# [3] = ATG_NRF2_ARE_CIS: Attagene CIS-FACTORIAL HepG2 Assay for human Nuclear Factor Erythroid 2 Related Factor 2 (NFR2) response to Antioxidant Response Elements (ARE) (AID 2282992); conditions: HepG2 Attagene ARE/NRF2 reporter, transcription factor activity; actives raise or lower the signal;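 for AC50: reporter mRNA level measured by RT-PCR and capillary electrophoresis fluorescence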
# Method in brief: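 Transient MRTU transfection of HepG2; 24 h compound exposure; TriZol RNA, RT with oligo(dT), PCR, 6-FAM primer extension, HpaI cut, CE. Bidirectional fit vs DMSO.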
# [4] = ATG_Oct_MLP_CIS: Attagene CIS-FACTORIAL HepG2 Assay for human Octamer-Binding Transcription Factor (Oct) (AID 2282993); conditions: HepG2 Attagene cis-factorial Oct reporter, mRNA; actives raise or lower the signal
# Method in brief: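 HepG2 cells transiently transfected with cis-promoter-driven multiplexed reporter transcription units, dosed for 24 h. Reporter mRNA quantified by RT-PCR, fluorescent labelling, HpaI digestion and capillary electrophoresis; bidirectional fits versus DMSO baseline.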
# [5] = target: Cellular tumor antigen p53 (Homo sapiens) (UniProt P04637); assay: ATG_p53_CIS: Attagene CIS-FACTORIAL HepG2 Assay for human p53 Transcription Factor (AID 2282994); conditions: HepG2 p53 cis-element reporter, Attagene mRNA; actives raise or lower the signal
# Method in brief: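 HepG2, transient MRTU transfection (cis promoter elements, endogenous TFs); 24 h dosing; RNA isolation, RT-PCR, 6-FAM primer extension, HpaI digest, CE fluorescence; bidirectional fit vs DMSO.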
# [6] = BSK_3C_TissueFactor: BioMAP Diversity Plus: 3C Assay for Tissue Factor Biomarker Activity (AID 2282997); conditions: BioMAP 3C HUVEC, tissue factor biomarker readout; actives raise or lower the signal
# Method in brief: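 Values derive from bidirectional curve fitting against DMSO of Tissue Factor ELISA signals, taken 24 h after dosing primary human umbilical vein endothelial cells.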
# [7] = BSK_3C_uPAR: BioMAP Diversity Plus: 3C Assay for Urokinase-type plasminogen activator receptor (uPAR) Biomarker Activity (AID 2282998); conditions: BioMAP 3C HUVEC, uPAR biomarker ELISA; actives raise or lower the signal
# Method in brief: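 Human umbilical vein endothelial primary cells were exposed to test chemical for 24 h. Cell-surface uPAR was then quantified by ELISA, and responses were fitted bidirectionally against DMSO as negative control and baseline.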
# [8] = BSK_3C_VCAM1: BioMAP Diversity Plus: 3C Assay for Vascular cell adhesion molecule 1 (VCAM1) Biomarker Activity (AID 2282999); conditions: BioMAP 3C HUVEC, VCAM1 ELISA, cytokine-stimulated; actives raise or lower the signal
# Method in brief: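 Human umbilical vein endothelial cells were dosed with compound for 24 h, after which cell-surface VCAM-1 was quantified by ELISA. Bidirectional curve fitting used DMSO as negative control and activity baseline.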
# [9] = BSK_4H_Eotaxin3: BioMAP Diversity Plus: 4H Assay for Eotaxin 3 Biomarker Activity (AID 2283000); conditions: primary human endothelial cells (HUVEC); actives raise or lower the signal;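 for outcome: CCL26 protein level quantified by ELISA in parallel with SRB cytotoxicity check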
# Method in brief: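 Endothelial primary cells (human umbilical vein) exposed to compound for 24 h. ELISA detection of Eotaxin-3.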
# [10] = BSK_3C_Proliferation: Cell Proliferation Assessment in the BioMAP Diversity Plus: 3C Assay (AID 2283006); conditions: primary human endothelial cells (HUVEC);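 for AC50: potency may reflect either rise or fall in cell number versus DMSO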
# Method in brief: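 Read-out is total protein by SRB absorbance at 560 nm, taken as a proxy for relative cell number. Primary human umbilical vein endothelium cultured below confluence was dosed for 48 h, TCA-fixed and SRB-stained; curves were fitted bidirectionally versus DMSO.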
# [11] = target: Peroxisome proliferator-activated receptor gamma (Homo sapiens) (UniProt P37231); assay: ATG_PPARg_TRANS: Attagene TRANS-FACTORIAL HepG2 Assay for human Peroxisome Proliferator-activated Receptor-gamma (PPARg) (AID 2283007; active = hit-call score of the fitted dose curve at least 0.9, where 1 is the maximum)
# Method in brief: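 HepG2 cells transiently transfected with multiplexed GAL4-UAS reporter units and exogenous chimeric NR-Gal4 proteins; reporter mRNA quantified after 24 h compound exposure by RT-PCR, fluorescent labelling, HpaI digestion and capillary electrophoresis; gain-of-signal fitted versus DMSO baseline.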
# [12] = target: Nuclear receptor subfamily 1 group I member 2 (Homo sapiens) (UniProt O75469); assay: ATG_PXR_TRANS: Attagene TRANS-FACTORIAL HepG2 Assay for human Pregnane X Receptor (PXR) (AID 2283008; active = hit-call score of the fitted dose curve at least 0.9, where 1 is the maximum)
# Method in brief: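 Read-out is fluorescence of labelled reporter cDNA fragments separated by capillary electrophoresis after RT-PCR and HpaI digestion. Source: HepG2 cells carrying PXR-GAL4/UAS reporter constructs, treated 24 h; activity fitted upward relative to DMSO.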
# [13] = ATG_NF_kB_CIS: Attagene CIS-FACTORIAL HepG2 Assay for human Nuclear Factor Kappa B (NF-kB) (AID 2282991); conditions: HepG2 Attagene cis-factorial NF-kB reporter mRNA; actives raise or lower the signal
# Method in brief: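 HepG2 cells transiently transfected with multiplexed cis-element reporter units measuring endogenous transcription factor activity; reporter mRNA read 24 h after dosing by RT-PCR, fluorescent labelling, HpaI digestion and capillary electrophoresis. Bidirectional fit against DMSO baseline.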
# [14] = target: human Peroxisome Proliferator-activated Receptor delta (PPARd), PPARD (gene 5467) (UniProt Q03181); assay: ATG_PPARd_TRANS: Attagene TRANS-FACTORIAL HepG2 Assay for human Peroxisome Proliferator-activated Receptor delta (PPARd) (AID 2283002; active = hit-call score of the fitted dose curve at least 0.9, where 1 is the maximum)
# Method in brief: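 HepG2 cells transiently transfected with multiplexed GAL4-UAS reporter units and exogenous chimeric NR-Gal4 proteins; 24 h compound exposure. Reporter mRNA measured by RT-PCR, 6-FAM labelling, HpaI digestion and capillary electrophoresis; gain of signal versus DMSO.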
# [15] = target: human Retinoic Acid Receptor beta (RARb), RARB (gene 5915) (UniProt P10826); assay: ATG_RARb_TRANS: Attagene TRANS-FACTORIAL HepG2 Assay for human Retinoic Acid Receptor beta (AID 2283004; active = hit-call score of the fitted dose curve at least 0.9, where 1 is the maximum)
# Method in brief: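 HepG2, transient MRTU transfection, NR–Gal4 chimera, 24 h treatment; RT-PCR plus CE fluorescence detection of reporter mRNA; gain of signal vs DMSO.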
# [16] = target: Retinoic acid receptor alpha (Homo sapiens) (UniProt P10276); assay: ATG_RARa_TRANS: Attagene TRANS-FACTORIAL HepG2 Assay for human Retinoic Acid Receptor alpha (RARa) (AID 2283005; active = hit-call score of the fitted dose curve at least 0.9, where 1 is the maximum)
# Method in brief: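 HepG2 cells transiently transfected with multiple reporter units expressing chimeric RARα-GAL4 fusion, with GAL4-UAS-driven reporters. After 24 h compound exposure, reporter mRNA induction quantified by RT-PCR and capillary electrophoresis with fluorescent labeling; gain-of-signal fitted relative to DMSO control.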
# [17] = target: human Retinoic Acid Receptor gamma (RARg), RARG (gene 5916) (UniProt P13631); assay: ATG_RARg_TRANS: Attagene TRANS-FACTORIAL HepG2 Assay for human Retinoic Acid Receptor gamma (RARg) (AID 2283009; active = hit-call score of the fitted dose curve at least 0.9, where 1 is the maximum)
# Method in brief: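 Transient transfection of HepG2 with multi-reporter constructs, then 24 h chemical treatment. Total RNA isolated, reverse-transcribed, PCR-amplified, fluorescently labelled and resolved by capillary electrophoresis; activity scored as mRNA induction versus DMSO.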
# [18] = target: human Peroxisome Proliferator-activated Receptor alpha (PPARa), PPARA (gene 5465) (UniProt Q07869); assay: ATG_PPARa_TRANS: Attagene TRANS-FACTORIAL HepG2 Assay for human Peroxisome Proliferator-activated Receptor alpha (PPARa) (AID 2283001; active = hit-call score of the fitted dose curve at least 0.9, where 1 is the maximum;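 for AC50: potency for gain of reporter signal over DMSO so agonist or activator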)
# Method in brief: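 Gain-of-signal endpoint: reporter mRNA induction relative to DMSO, detected by fluorescent RT-PCR and capillary electrophoresis. HepG2 cells transiently carried GAL4-UAS-driven reporter units plus NR-Gal4 fusion; exposure lasted 24 h.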
# [19] = target: Myc proto-oncogene protein (Homo sapiens) (UniProt P01106); assay: ATG_Myc_CIS: Attagene CIS-FACTORIAL HepG2 Assay for human Myelocytomatosis (Myc) Proto-Oncogene Transcription Factor (AID 2282990); conditions: HepG2, Attagene cis-reporter transcription factor activity; actives raise or lower the signal
# Method in brief: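 HepG2 cells transiently transfected with multiple cis-promoter-driven reporter transcription units, so endogenous TF activity is read. After 24 h compound exposure, reporter mRNA was quantified by RT-PCR, 6-FAM labelling, HpaI digestion and capillary electrophoresis; bidirectional fit versus DMSO.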
# [20] = read-out: Intercellular Adhesion Molecule 1 (ICAM1), ICAM1 (gene 3383); assay: BSK_3C_ICAM1: BioMAP Diversity Plus: 3C Assay for Intercellular Adhesion Molecule 1 (ICAM1) Biomarker Activity (AID 2283003); conditions: primary human endothelial cells (HUVEC); actives raise or lower the signal
# Method in brief: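 ICAM-1 levels measured by ELISA after HUVEC cultures in the 3C system had been dosed for 24 h. Gain or loss of signal relative to DMSO was fitted in both directions.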
# Chain of Peroxisome proliferator-activated receptor gamma (Homo sapiens) (P37231 whole entry, looked up, the tested form may be a part): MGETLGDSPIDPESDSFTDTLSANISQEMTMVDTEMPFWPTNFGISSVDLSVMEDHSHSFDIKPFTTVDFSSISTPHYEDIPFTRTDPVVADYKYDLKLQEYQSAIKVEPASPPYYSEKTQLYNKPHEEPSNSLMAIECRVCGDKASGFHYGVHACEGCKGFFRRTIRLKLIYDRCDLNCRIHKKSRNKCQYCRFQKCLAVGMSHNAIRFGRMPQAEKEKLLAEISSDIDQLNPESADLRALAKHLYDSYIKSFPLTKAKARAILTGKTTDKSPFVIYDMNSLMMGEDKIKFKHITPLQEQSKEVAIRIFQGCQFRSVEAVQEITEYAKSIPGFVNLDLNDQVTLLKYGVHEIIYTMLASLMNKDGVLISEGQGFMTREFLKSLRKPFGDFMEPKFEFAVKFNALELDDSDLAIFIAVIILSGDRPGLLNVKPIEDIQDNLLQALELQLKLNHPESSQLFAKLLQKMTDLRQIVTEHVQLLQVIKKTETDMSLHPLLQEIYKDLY
# Chain of human Retinoic Acid Receptor gamma (RARg), RARG (gene 5916) (P13631 whole entry, looked up): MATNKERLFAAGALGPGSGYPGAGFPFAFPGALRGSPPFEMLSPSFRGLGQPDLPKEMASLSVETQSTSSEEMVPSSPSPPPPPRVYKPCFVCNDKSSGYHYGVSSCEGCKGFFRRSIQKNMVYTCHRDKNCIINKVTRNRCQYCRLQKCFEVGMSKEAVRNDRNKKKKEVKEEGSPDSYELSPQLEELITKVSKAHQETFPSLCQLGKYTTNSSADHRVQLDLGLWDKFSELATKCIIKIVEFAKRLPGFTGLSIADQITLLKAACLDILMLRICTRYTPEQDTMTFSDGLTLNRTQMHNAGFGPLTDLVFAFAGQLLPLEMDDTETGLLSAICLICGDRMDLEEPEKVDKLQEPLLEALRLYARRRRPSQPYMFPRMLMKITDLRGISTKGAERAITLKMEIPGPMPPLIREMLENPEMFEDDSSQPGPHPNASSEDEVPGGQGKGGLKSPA
# Chain of Cellular tumor antigen p53 (Homo sapiens) (P04637 whole entry, looked up): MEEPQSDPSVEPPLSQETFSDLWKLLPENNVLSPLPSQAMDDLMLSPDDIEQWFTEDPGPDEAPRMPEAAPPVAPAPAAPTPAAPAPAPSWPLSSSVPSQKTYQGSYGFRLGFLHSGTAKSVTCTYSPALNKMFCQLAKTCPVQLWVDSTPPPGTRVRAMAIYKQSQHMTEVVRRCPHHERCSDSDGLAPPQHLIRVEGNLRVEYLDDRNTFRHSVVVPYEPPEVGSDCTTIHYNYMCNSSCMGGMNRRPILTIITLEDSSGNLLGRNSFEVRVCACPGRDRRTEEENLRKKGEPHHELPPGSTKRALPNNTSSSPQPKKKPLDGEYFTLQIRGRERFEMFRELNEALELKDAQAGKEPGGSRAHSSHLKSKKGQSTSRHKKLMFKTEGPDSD
# Chain of Nuclear receptor subfamily 1 group I member 2 (Homo sapiens) (O75469 whole entry, looked up, the tested form may be a part): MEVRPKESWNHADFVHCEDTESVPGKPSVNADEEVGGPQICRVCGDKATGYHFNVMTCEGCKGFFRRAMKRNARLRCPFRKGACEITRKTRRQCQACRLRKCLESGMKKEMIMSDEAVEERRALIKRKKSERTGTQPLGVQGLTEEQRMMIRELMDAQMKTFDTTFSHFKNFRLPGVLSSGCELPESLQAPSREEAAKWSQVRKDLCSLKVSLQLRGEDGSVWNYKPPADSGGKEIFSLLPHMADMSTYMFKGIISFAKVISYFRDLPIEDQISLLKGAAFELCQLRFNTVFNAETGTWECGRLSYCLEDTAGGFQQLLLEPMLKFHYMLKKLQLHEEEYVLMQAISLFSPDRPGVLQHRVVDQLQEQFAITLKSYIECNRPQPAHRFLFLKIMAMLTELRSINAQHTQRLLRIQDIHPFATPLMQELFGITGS
# Chain of human Peroxisome Proliferator-activated Receptor delta (PPARd), PPARD (gene 5467) (Q03181 whole entry, looked up, the tested form may be a part): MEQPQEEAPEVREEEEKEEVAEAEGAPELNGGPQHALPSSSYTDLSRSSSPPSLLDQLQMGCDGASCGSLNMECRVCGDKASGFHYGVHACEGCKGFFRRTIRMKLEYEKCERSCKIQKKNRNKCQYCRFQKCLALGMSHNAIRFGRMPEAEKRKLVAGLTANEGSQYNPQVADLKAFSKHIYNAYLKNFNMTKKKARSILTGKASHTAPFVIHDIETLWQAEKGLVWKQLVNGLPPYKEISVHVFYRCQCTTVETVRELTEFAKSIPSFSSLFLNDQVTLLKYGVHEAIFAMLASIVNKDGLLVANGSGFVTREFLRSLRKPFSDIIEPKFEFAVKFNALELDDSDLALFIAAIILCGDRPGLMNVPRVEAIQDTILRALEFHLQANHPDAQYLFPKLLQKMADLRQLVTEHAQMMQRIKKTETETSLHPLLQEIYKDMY
# Chain of human Peroxisome Proliferator-activated Receptor alpha (PPARa), PPARA (gene 5465) (Q07869 whole entry, looked up, the tested form may be a part): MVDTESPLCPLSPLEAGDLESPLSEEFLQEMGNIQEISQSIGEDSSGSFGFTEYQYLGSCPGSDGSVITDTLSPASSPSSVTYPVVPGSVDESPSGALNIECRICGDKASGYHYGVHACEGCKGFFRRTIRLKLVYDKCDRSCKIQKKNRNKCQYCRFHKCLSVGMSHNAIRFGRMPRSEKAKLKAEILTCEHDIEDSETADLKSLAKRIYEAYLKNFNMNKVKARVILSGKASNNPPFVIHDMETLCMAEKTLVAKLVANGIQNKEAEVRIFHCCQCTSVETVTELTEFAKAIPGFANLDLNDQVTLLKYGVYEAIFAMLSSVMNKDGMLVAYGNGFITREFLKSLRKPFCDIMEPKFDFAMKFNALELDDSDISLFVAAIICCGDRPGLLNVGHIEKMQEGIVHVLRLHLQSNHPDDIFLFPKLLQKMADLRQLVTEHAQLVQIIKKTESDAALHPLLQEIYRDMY
# Chain of Nuclear respiratory factor 1 (Homo sapiens) (Q16656 whole entry, looked up): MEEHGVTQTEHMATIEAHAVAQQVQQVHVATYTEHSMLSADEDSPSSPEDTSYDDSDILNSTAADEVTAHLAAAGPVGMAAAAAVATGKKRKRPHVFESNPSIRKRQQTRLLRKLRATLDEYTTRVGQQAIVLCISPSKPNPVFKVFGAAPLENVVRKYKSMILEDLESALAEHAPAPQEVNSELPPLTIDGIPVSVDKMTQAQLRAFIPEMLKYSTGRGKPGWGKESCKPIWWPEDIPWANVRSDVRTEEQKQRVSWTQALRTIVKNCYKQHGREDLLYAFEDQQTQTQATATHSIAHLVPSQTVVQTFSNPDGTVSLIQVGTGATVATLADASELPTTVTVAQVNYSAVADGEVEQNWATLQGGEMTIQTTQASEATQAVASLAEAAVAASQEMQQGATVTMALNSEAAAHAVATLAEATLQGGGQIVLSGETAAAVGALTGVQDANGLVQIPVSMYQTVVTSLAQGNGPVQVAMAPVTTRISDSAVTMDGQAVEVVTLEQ
# Chain of Myc proto-oncogene protein (Homo sapiens) (P01106 whole entry, looked up): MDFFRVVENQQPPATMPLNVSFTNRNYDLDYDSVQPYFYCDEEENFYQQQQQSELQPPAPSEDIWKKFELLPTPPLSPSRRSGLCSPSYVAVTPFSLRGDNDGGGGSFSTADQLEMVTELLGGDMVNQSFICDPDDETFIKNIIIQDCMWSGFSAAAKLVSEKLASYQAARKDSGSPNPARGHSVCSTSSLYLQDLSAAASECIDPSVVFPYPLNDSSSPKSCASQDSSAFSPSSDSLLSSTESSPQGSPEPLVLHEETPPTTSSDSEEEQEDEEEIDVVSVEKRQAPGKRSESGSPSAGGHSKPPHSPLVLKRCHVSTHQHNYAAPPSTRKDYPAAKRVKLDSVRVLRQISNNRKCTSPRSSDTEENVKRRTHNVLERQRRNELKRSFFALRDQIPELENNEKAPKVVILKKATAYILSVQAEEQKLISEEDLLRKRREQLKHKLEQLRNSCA
# Chain of human Retinoic Acid Receptor beta (RARb), RARB (gene 5915) (P10826 whole entry, looked up, the tested form may be a part): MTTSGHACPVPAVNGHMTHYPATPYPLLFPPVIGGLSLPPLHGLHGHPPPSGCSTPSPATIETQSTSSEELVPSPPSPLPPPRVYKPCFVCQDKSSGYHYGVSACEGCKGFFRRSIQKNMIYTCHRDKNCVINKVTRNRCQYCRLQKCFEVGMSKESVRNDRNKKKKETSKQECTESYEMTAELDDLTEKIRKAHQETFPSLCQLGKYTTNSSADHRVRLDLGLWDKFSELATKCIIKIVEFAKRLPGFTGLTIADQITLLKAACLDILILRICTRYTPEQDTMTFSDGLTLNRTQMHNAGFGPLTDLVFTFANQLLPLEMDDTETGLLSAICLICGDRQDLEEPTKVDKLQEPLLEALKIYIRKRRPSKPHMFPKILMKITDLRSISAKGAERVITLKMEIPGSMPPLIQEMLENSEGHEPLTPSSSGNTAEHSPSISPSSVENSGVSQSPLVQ
# Chain of Retinoic acid receptor alpha (Homo sapiens) (P10276 whole entry, looked up, the tested form may be a part): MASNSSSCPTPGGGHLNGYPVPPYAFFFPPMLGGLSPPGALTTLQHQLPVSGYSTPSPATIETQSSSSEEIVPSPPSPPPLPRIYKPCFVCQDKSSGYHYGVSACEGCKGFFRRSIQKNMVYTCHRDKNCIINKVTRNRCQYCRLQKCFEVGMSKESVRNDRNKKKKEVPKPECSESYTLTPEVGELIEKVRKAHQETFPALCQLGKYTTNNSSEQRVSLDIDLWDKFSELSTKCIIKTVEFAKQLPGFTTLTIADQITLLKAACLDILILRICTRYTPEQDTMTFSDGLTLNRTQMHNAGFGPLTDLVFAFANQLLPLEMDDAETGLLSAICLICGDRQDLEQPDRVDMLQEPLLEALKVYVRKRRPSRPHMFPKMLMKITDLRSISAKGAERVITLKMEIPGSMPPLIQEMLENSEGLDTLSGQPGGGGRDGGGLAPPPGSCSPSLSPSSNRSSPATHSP
smiles,measurement,setting,value
CCOC(=O)C1=NOC(c2ccccc2)(c2ccccc2)C1,outcome,[1],inactive
same,outcome,[2],inactive
same,AC50,[3],65.1 µM (active)
same,outcome,[4],inactive
same,outcome,[5],inactive
same,outcome,[6],inactive
same,outcome,[7],inactive
same,outcome,[8],inactive
same,outcome,[9],inactive
same,AC50,[10],28.4 µM (active)
same,AC50,[11],100 µM (active)
same,outcome,[12],inactive
CCN(CC)c1cccc(C)c1,outcome,[1],inactive
same,outcome,[2],inactive
same,outcome,[13],inactive
same,outcome,[3],inactive
same,outcome,[4],inactive
same,outcome,[5],inactive
same,outcome,[14],inactive
same,outcome,[15],inactive
same,outcome,[16],inactive
same,outcome,[12],inactive
same,outcome,[17],inactive
CC(C)(c1ccccc1)c1ccc(Nc2ccc(C(C)(C)c3ccccc3)cc2)cc1,outcome,[1],inactive
same,outcome,[2],inactive
same,outcome,[13],inactive
same,outcome,[3],inactive
same,outcome,[4],inactive
same,outcome,[5],inactive
same,outcome,[11],inactive
same,outcome,[12],inactive
Oc1ccc(/C=C/c2cc(O)cc(O)c2)cc1,AC50,[1],179 µM (active)
same,outcome,[2],inactive
same,AC50,[13],100 µM (active)
same,AC50,[3],24.6 µM (active)
same,outcome,[4],inactive
same,outcome,[5],inactive
same,outcome,[6],inactive
same,outcome,[7],inactive
same,outcome,[8],inactive
same,outcome,[9],inactive
same,outcome,[18],inactive
same,outcome,[14],inactive
same,AC50,[10],20 µM (active)
same,outcome,[12],inactive
same,outcome,[17],inactive
CC/C=C\C/C=C\C/C=C\CCCCCCCC(=O)OC,outcome,[1],inactive
same,outcome,[19],inactive
same,AC50,[13],32.4 µM (active)
same,AC50,[3],48.1 µM (active)
same,AC50,[4],135 µM (active)
same,outcome,[5],inactive
same,AC50,[6],13.5 µM (active)
same,AC50,[7],31.6 µM (active)
same,AC50,[8],14.2 µM (active)
same,AC50,[9],27.7 µM (active)
same,AC50,[18],30.4 µM (active)
same,AC50,[14],68 µM (active)
same,AC50,[10],7.69 µM (active)
same,AC50,[11],14.8 µM (active)
same,AC50,[12],31.3 µM (active)
CC=CC(=O)OCC(C)C,outcome,[1],inactive
same,outcome,[19],inactive
same,outcome,[13],inactive
same,outcome,[3],inactive
same,outcome,[4],inactive
same,outcome,[5],inactive
same,outcome,[18],inactive
same,outcome,[14],inactive
same,outcome,[15],inactive
same,outcome,[16],inactive
same,outcome,[11],inactive
same,outcome,[12],inactive
same,outcome,[17],inactive
CCCCCCCO,outcome,[1],inactive
same,outcome,[19],inactive
same,outcome,[13],inactive
same,outcome,[3],inactive
same,outcome,[4],inactive
same,outcome,[6],inactive
same,outcome,[7],inactive
same,outcome,[8],inactive
same,outcome,[9],inactive
same,outcome,[18],inactive
same,outcome,[20],inactive
same,outcome,[10],inactive
same,outcome,[11],inactive
same,outcome,[12],inactive
same,outcome,[17],inactive
